Measured values from the supplement of paper PMC10849652.
Targets with a hit are over-represented here; the source holds about 8,800 in all. About 0.5% of all pairs of compound and target were hits. Unmarked numbers belong to inactive results.

Legend:
Assay in all cases: log2 fold change, soluble protein after heating vs DMSO (PISA); higher = thermal stabilisation; K562 lysate, 10 uM; active = over 0.2 and 3.5 SD of the protein, either way, in both replicates (recomputed)
ibrutinib = compound: C=CC(=O)N1CCC[C@@H](n2nc(-c3ccc(Oc4ccccc4)cc3)c3c(N)ncnc32)C1 [ibrutinib]
Procedure, shortened: (§1)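 To prepare the extract, K562 pellets were dounce-homogenised in PBS pH 7.4 with 1 mM MgCl2, giving crude material at 1 mg/mL protein. This was treated with 10 μM compound for 30 min, then heated in aliquots for 3 min over 48°C-58°C before pooling and addition of NP-40 to 0.5% at 4°C. Centrifugation at 21,000xg for 90 min left soluble protein in the supernatant, which TMTpro 16plex LC-MS/MS quantified with equalised channel sums. Results are log-two fold changes in thermal stability compared with solvent controls, from duplicates.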

[1] = compound: CC(=O)c1cnc2ccc(-c3cc(Cl)c(O)c(Cl)c3)nc2c1N[C@H]1CC[C@H](CN(C)C)CC1
Procedure, shortened: as §1

ralimetinib = compound: CC(C)(C)Cn1c(N)nc2ccc(-c3[nH]c(C(C)(C)C)nc3-c3ccc(F)cc3)nc21 [ralimetinib]
Procedure, shortened: as §1

[2] = compound: CC(C)(O)CC(=O)NCCn1ccc2ncnc(Nc3ccc(Oc4cccc(C(F)(F)F)c4)c(Cl)c3)c21
Procedure, shortened: as §1

[3] = compound: CC(C)C1=C2N=C(C=C(N2N=C1)NCC3=CC=CC=C3)NCCCCCCN
Procedure, shortened: as §1

[4] = compound: CC1=C(C(CC(=O)N1)C2=CC=C(C=C2)C(F)(F)F)C(=O)NC3=C(C=C4C(=C3)C=NN4)F
Procedure, shortened: as §1

[5] = compound: CC1=C(C2=C(C=C1)C(=O)C3=CC=CC=C3N2CCCN)C
Procedure, shortened: as §1

[6] = compound: CC1=C(C=C(C=C1)NC(=O)C2=CC(=CC=C2)C(C)(C)C#N)NC3=CC4=C(C=C3)N=CN(C4=O)C
Procedure, shortened: as §1

[7] = compound: CC1=C(C=C(C=C1)NC(=O)C2=CC(=CC=C2)N(C)C)NC(=O)C3=CC=C(C=C3)O
Procedure, shortened: as §1

[8] = compound: CC1=CC=C(C=C1)SC2=C3C=C(SC3=CN=C2)C(=O)N
Procedure, shortened: as §1

vemurafenib = compound: CCCS(=O)(=O)Nc1ccc(F)c(C(=O)c2c[nH]c3ncc(-c4ccc(Cl)cc4)cc23)c1F [vemurafenib]
Procedure, shortened: as §1

[9] = compound: CCCS(=O)(=O)Nc1ccc(F)c(C(=O)c2c[nH]c3ncc(Cl)cc23)c1F
Procedure, shortened: as §1

barasertib = compound: CCN(CCCOc1ccc2c(Nc3cc(CC(=O)Nc4cccc(F)c4)[nH]n3)ncnc2c1)CCOP(=O)(O)O [barasertib]
Procedure, shortened: as §1

[10] = compound: CC[C@@H]1C(=O)N(C)c2cnc(Nc3ccc(C(=O)NC4CCN(C)CC4)cc3OC)nc2N1C1CCCC1
Procedure, shortened: as §1

volasertib = compound: CC[C@@H]1C(=O)N(C)c2cnc(Nc3ccc(C(=O)N[C@H]4CC[C@H](N5CCN(CC6CC6)CC5)CC4)cc3OC)nc2N1C(C)C [volasertib]
Procedure, shortened: as §1

[11] = compound: CCn1c(C(=O)N(C2CC2)C2CC2)cc2c3c(ncn3C)c(Nc3cc(C)n(C)n3)nc21
Procedure, shortened: as §1

[12] = compound: CCn1cc(-c2ccnc3[nH]c(-c4cccc(CN(C)C)c4)cc23)c(-c2ccc(NC(=O)N(C)C)cc2)n1
Procedure, shortened: as §1

[13] = compound: CN1CCC(CNc2ccc3ncc(-c4cccc(OC(F)(F)F)c4)n3n2)CC1
Procedure, shortened: as §1

saracatinib = compound: CN1CCN(CCOc2cc(OC3CCOCC3)c3c(Nc4c(Cl)ccc5c4OCO5)ncnc3c2)CC1 [saracatinib]
Procedure, shortened: as §1

sotrastaurin = compound: CN1CCN(c2nc(C3=C(c4c[nH]c5ccccc45)C(=O)NC3=O)c3ccccc3n2)CC1 [sotrastaurin]
Procedure, shortened: as §1

Chain of UniProt Q9UBQ6 (Q9UBQ6 whole entry, looked up): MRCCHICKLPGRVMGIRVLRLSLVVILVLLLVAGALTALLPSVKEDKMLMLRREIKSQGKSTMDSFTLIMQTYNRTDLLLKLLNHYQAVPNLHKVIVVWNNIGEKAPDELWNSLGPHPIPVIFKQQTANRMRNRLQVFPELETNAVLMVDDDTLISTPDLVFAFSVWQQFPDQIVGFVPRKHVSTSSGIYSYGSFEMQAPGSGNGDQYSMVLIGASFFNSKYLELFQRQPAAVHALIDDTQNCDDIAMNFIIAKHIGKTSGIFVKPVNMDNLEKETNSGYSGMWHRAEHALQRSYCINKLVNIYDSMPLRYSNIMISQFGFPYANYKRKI
Chain of UniProt Q96G46 (Q96G46 whole entry, looked up): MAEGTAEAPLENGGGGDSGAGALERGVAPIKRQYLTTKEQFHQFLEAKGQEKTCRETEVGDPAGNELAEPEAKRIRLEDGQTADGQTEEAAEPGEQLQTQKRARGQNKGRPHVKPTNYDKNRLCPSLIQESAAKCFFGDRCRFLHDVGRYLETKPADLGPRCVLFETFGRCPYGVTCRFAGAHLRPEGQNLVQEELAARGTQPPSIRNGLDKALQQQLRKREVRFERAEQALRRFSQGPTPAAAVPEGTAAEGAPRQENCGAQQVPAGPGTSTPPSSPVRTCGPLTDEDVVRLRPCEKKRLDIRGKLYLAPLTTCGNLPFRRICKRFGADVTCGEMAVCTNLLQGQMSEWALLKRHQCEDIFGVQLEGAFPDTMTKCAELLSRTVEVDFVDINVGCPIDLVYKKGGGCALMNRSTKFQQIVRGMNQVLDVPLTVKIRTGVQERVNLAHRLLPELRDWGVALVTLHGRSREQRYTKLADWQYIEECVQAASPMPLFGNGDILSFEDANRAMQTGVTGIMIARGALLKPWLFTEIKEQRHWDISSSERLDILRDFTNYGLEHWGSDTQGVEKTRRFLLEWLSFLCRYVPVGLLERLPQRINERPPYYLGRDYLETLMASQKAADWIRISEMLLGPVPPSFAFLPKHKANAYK
Chain of UniProt Q8IV48 (Q8IV48 whole entry, looked up): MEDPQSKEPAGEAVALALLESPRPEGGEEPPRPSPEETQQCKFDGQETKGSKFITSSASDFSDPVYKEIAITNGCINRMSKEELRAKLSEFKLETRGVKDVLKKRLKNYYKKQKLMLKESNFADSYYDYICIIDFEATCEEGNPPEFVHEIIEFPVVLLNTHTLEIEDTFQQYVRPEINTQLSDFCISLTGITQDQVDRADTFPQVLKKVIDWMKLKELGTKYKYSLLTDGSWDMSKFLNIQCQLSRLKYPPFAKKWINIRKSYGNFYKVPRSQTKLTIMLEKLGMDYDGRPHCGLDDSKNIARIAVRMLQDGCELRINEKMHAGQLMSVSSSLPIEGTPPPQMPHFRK
Chain of UniProt P41214 (P41214 whole entry, looked up): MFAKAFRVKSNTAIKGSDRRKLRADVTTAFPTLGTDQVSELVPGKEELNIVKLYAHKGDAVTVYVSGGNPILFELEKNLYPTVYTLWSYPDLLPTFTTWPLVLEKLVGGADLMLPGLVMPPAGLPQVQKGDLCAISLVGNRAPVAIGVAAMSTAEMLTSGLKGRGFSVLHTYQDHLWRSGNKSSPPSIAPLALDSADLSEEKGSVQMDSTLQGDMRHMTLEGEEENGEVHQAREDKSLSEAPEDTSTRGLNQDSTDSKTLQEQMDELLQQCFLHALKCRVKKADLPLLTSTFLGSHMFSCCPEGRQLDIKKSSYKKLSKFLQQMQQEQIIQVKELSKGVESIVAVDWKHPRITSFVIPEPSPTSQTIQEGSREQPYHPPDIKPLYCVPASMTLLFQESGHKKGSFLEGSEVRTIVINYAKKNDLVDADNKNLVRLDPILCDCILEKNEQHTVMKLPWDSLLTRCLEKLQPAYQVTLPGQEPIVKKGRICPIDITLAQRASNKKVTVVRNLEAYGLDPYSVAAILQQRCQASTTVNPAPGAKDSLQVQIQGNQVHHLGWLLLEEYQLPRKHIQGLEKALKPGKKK
Chain of UniProt Q96L91 (Q96L91 whole entry, looked up): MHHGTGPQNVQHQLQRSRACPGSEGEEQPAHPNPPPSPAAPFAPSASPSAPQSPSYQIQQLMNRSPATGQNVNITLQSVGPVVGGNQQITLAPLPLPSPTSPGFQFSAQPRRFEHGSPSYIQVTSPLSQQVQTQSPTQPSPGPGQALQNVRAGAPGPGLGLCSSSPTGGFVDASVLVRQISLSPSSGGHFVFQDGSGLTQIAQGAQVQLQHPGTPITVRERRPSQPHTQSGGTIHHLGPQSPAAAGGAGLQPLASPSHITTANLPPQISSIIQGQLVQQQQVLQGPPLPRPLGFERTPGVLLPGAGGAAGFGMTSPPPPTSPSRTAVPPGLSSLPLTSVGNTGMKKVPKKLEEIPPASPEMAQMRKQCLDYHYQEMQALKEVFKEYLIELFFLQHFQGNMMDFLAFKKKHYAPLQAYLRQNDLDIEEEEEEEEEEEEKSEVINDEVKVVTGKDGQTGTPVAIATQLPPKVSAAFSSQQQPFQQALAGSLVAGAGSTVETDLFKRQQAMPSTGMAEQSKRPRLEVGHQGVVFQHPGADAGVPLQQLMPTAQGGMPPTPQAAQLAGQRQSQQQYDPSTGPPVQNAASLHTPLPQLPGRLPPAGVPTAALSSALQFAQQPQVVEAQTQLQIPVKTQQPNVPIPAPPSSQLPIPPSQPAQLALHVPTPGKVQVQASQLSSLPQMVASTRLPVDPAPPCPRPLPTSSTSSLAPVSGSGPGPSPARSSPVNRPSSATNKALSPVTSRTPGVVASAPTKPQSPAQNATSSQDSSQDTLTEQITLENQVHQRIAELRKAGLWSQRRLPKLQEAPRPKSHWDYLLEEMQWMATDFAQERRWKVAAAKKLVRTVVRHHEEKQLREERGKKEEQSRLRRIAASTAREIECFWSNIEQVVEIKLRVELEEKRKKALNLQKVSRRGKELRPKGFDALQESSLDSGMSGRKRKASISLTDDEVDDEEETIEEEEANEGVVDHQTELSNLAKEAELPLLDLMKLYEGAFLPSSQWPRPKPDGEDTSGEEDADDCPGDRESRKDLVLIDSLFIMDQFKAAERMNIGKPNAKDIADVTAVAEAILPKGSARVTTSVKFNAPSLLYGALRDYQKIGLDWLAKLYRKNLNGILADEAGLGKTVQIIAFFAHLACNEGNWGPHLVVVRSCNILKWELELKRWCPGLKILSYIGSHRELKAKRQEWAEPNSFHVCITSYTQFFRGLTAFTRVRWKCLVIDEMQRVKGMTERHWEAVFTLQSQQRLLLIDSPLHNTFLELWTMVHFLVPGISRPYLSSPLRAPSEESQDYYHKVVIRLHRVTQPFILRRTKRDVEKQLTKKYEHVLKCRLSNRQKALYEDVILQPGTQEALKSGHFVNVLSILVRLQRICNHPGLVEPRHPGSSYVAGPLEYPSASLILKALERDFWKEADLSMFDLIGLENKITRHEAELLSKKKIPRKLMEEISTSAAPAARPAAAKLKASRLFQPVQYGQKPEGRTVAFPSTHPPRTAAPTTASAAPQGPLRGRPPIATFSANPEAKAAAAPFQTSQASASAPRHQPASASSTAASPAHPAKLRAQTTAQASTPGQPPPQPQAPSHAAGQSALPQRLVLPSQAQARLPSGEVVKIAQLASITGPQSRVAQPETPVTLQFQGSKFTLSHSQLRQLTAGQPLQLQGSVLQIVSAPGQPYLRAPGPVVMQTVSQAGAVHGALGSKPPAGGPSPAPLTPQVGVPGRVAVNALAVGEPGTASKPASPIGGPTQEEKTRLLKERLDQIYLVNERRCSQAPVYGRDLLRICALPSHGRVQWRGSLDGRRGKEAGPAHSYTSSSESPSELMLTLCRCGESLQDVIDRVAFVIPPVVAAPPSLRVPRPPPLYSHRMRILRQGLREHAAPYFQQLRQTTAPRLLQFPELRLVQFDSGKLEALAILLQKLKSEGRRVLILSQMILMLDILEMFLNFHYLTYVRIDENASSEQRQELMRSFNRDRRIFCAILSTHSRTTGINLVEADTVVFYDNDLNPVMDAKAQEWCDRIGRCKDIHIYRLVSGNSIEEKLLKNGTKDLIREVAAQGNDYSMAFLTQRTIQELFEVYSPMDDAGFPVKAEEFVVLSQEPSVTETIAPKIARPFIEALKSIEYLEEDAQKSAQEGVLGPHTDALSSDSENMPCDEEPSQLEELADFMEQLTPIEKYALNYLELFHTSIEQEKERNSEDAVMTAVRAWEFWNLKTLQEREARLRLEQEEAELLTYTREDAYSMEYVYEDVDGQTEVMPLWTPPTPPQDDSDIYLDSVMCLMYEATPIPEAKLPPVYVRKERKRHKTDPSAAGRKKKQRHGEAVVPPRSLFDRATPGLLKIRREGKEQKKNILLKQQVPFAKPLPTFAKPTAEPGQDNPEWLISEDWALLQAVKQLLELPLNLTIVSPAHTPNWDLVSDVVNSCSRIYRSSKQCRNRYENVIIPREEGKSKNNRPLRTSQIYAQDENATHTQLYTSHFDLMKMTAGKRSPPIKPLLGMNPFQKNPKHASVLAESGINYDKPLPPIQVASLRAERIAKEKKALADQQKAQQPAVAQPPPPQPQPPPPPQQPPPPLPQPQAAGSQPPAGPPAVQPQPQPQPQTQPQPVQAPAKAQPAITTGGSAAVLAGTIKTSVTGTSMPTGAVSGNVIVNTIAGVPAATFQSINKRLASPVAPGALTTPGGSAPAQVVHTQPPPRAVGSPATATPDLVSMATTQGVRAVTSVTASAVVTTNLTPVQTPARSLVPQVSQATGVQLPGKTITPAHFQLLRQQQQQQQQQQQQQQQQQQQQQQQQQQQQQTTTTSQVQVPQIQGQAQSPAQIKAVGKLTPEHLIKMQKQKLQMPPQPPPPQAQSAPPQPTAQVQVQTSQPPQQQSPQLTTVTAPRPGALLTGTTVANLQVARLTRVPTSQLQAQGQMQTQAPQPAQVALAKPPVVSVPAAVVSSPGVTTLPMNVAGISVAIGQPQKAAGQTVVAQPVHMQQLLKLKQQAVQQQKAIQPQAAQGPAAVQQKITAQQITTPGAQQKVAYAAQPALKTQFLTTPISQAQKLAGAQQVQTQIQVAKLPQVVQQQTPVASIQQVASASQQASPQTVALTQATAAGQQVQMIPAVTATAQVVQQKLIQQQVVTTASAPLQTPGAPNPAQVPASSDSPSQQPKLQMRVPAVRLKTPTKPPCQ

| Target | log2 fold change (ibrutinib) | log2 fold change [1] | log2 fold change (ralimetinib) | log2 fold change [2] | log2 fold change [3] | log2 fold change [4] | log2 fold change [5] | log2 fold change [6] | log2 fold change [7] | log2 fold change [8] | log2 fold change (vemurafenib) | log2 fold change [9] | log2 fold change (barasertib) | log2 fold change [10] | log2 fold change (volasertib) | log2 fold change [11] | log2 fold change [12] | log2 fold change [13] | log2 fold change (saracatinib) | log2 fold change (sotrastaurin) |
| --- | --- | --- | --- | --- | --- | --- | --- | --- | --- | --- | --- | --- | --- | --- | --- | --- | --- | --- | --- | --- |
| EIF2D (UniProt P41214) | 0.011 | -0.017 | 0.018 | 0.026 | 0.03 | -0.005 | -0.03 | -0.004 | 0.016 | 0.01 | 0.041 | 0.024 | 0.017 | -0.074 | -0.052 | 0.001 | -0.02 | -0.071 | -0.002 | 0.026 |
| ERI1 (UniProt Q8IV48) | -0.037 | 0.022 | -0.035 | 0.085 | 0.084 | -0.05 | 0 | -0.033 | 0.411 | 0.012 | 0.01 | 0.01 | 0.008 | -0.018 | -0.023 | -0.008 | 0.065 | -0.112 | -0.006 | 0.034 |
| ETHE1 (UniProt O95571) | -0.029 | -0.01 | 0.03 | -0.021 | -0.092 | 0.087 | 0.022 | 0.011 | 0.046 | -0.042 | -0.018 | 0.022 | 0.076 | -0.013 | -0.017 | -0.007 | 0.044 | 0.003 | 0.001 | -0.004 |
| EIF2AK1 (UniProt Q9BQI3) | 0.007 | -0.151 | 0.028 | 0.034 | -0.017 | -0.001 | -0.007 | 0.044 | 0.018 | -0.072 | -0.004 | -0.05 | 0.019 | -0.016 | -0.287 (active) | -0.002 | -0.001 | -0.037 | -0.019 | 0 |
| FNTB (UniProt P49356) | -0.018 | 0.005 | 0.03 | -0.013 | -0.022 | -0.036 | -0.026 | -0.011 | 0.038 | -0.013 | 0.055 | -0.009 | -0.036 | 0.285 (active) | 0.005 | 0.037 | -0.036 | 0.016 | 0.016 | 0.042 |
| FAU (UniProt E9PR30) | -0.018 | 0.012 | -0.01 | -0.018 | -0.122 | -0.034 | -0.015 | 0.029 | -0.003 | 0.027 | -0.009 | -0.015 | -0.17 | 0.005 | -0.002 | 0.036 | 0.33 (active) | -0.076 | -0.042 | -0.012 |
| FKBP1A (UniProt P62942) | 0.083 | -0.103 | 0.188 | -0.054 | 0.049 | -0.022 | -0.013 | 0.084 | 0.018 | 0.187 | -0.138 | -0.028 | 0.092 | 0.107 | 0.163 | -0.036 | -0.854 (active) | 0.146 | 0.052 | -0.017 |
| EP400 isoform 5 (UniProt Q96L91) | -0.061 | -0.018 | 0.02 | -0.033 | -0.027 | 0.047 | -0.014 | 0.016 | 0.035 | 0.041 | -0.021 | -0.007 | -0.015 | 0.044 | -0.042 | -0.023 | -0.007 | 0.011 | 0.01 | -0.012 |
| DUS3L (UniProt Q96G46) | 0.012 | -0.003 | 0.023 | -0.034 | -0.007 | 0.004 | -0.007 | 0.014 | 0.001 | -0.003 | -0.055 | 0.004 | -0.038 | -0.025 | 0.005 | -0.043 | 0.246 (active) | -0.048 | 0.021 | 0.033 |
| GDPD1 (UniProt Q8N9F7) | 0.039 | -0.058 | 0.06 | -0.137 | 0.047 | -0.032 | -0.001 | 0.055 | 0.024 | -0.063 | 0.116 | 0.055 | -0.005 | 0.041 | -0.008 | 0.004 | 0.074 | -0.032 | -0.023 | 0.005 |
| EIF2AK2 (UniProt P19525) | 0.014 | 0.015 | -0.025 | 0.035 | -0.009 | 0.015 | -0.008 | -0.015 | -0.019 | -0.03 | 0.025 | 0.012 | -0.038 | -0.09 | -0.03 | -0.008 | -0.081 | 0.067 | -0.011 | 0.007 |
| EXTL2 (UniProt Q9UBQ6) | 0.217 | -0.056 | -0.015 | 0 | -0.077 | 0.021 | -0.146 | 0.014 | -0.04 | -0.071 | -0.052 | 0.066 | 0.057 | -0.13 | 0.019 | 0.03 | -0.198 | 0.078 | -0.017 | -0.026 |
| ENO1, A0A2R8YEM5 | -0.013 | 0.008 | -0.012 | -0.016 | -0.024 | -0.032 | 0.001 | 0.012 | -0.044 | 0.014 | -0.03 | -0.017 | -0.056 | 0.008 | 0.004 | -0.04 | -0.44 (active) | 0.325 (active) | 0.031 | -0.011 |
| EWSR1 isoform 5 (UniProt Q01844) | -0.016 | -0.026 | -0.017 | -0.011 | 0.038 | -0.012 | 0.016 | -0.023 | -0.033 | 0 | 0.033 | -0.023 | -0.013 | 0.039 | 0.045 | -0.006 | -0.019 | 0.021 | -0.017 | 0.037 |
| GAMT (UniProt Q14353) | 0.029 | -0.008 | 0.019 | 0.013 | -0.041 | 0.071 | -0.009 | -0.003 | -0.003 | 0.005 | 0.037 | 0.045 | 0.112 | 0.036 | 0.007 | 0.011 | 0.003 | -0.029 | -0.014 | 0.018 |
